The values below come from PubChem BioAssay.

Experiment [1] is described as follows: reducers of endogenous Her2 protein level, primary screen, SKBR3 breast tumor cells, AlphaScreen, ATP viability (AID 461;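 active means Her2 level under about 52% in both replicate screens, with viability over 70% of control, limit read from the data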;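 on Her2 level: lower value means less Her2 protein in the cells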;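 on viability: percent of carrier control wells set as 100% viability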). The following applies: 18-24 h, measured here: SKBR3 viability, ATP luminescence, at 10 µM.
Experiment [2] concerns the target Receptor tyrosine-protein kinase erbB-2 (Homo sapiens) (UniProt P04626). The description is as above. The following applies: 18-24 h, at 10 µM, stronger effect = lower value.
Experiment [3] is described as follows: SK-BR-3 cell growth inhibitors, pilot screen, 24 h, human (AID 572;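 active means viability at or below 10% of carrier control in both of two separate runs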;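 further: compound exposure lasted between 18 and 24 h rather than exactly 24 h; 100% = carrier-treated control wells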). The following applies: SK-BR-3 viability, CellTiter-Glo luminescence, at 10 µM, stronger effect = lower value. A general note: ATP-based viability assays read luminescence as a measure of living cells.
Experiment [4] in a line: HUVEC growth inhibition – cell-based, human, primary screen (AID 575;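 active means viability at or below 30% in both replicate assays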;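 further: 100% = median of untreated cell wells with 0.1% DMSO on each plate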). The following applies: HUVEC proliferation, CellTiter-Glo luminescence, 72 h; at 10 µM; stronger effect = lower value.
Experiment [5] in a line: growth inhibitors of H69AR lung tumor, primary screen, human, duplicate replicates (AID 580;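 active means viability at or under a set limit in both replicates, limit being median viability minus 3 SD, cut at about 48% in these data, passing the limit was not always enough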;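 further: 100% = mean luminescence of untreated wells and 0% = no signal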). The following applies: H69AR lung tumor cells viability, ATP luminescence, 72 h; at 10 µM; stronger effect = lower value.
Experiment [6] can be described thus: reversal of MRP1-mediated doxorubicin resistance, pilot screen, H69AR cells, doxorubicin co-treatment (AID 601;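 active means viability loss from added drug above about 55%, and viability with drug at most 40%, in both replicates, limit read from the data, passing the limit was not always enough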). The following applies: CellTiter-Glo, 72 h, at 10 µM; for differential viability (reversal): stronger effect = higher value.
A short description of experiment [7]: 384-well plate pilot, post-Golgi transport modulator project, inhibition of yeast transport mutant growth (AID 636; in the data active means inhibition above about 31%). The following applies: absorbance 615 nm, about 18 h, stronger effect = higher value.
Experiment [8] is described as follows: growth suppression of yeast trafficking mutant, preliminary HTS, modulators of trafficking downstream of Golgi apparatus project, 1536-format plate, OD 615 nm (AID 637; in the data active means inhibition above about 30%). The following applies: yeast transport mutant growth, absorbance 615 nm, 18 h; stronger effect = higher value.
The nature of experiment [9]: OD615 S. cerevisiae growth inhibition, permissive medium, pilot counter-assay, permissive growth control for S. cerevisiae lifespan shortening project (AID 705;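 active means growth inhibition above 25% in both replicates, a cutoff set 3 SD above the mean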). The following applies: OD615, 24 h, at 10 µM, stronger effect = higher value.
Experiment [10] is described as follows: Restrictive medium S. cerevisiae growth inhibition, OD615, pilot screen of yeast lifespan reduction project, restrictive growth control (AID 706;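 active means growth inhibition above a set limit, 3 SD over mean compound inhibition, in both replicates, cut at about 43% in these data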;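 further: modified DeaD lifespan yeast strain shifted to restrictive glucose medium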). The following applies: OD615, 48 h, at 10 µM, stronger effect = higher value.
Experiment [11] in a line: viability gain of MRP-1-high H69AR cells under doxorubicin, pilot screen, MRP-1 activator project, CellTiter-Glo, duplicate (AID 807;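 active means viability increase at or above a cutoff of the median across tested compounds plus 3 SD, cut at about 8.5% in these data, passing the limit was not always enough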;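 further: compound pretreatment 18-22 h then 72 h combined with doxorubicin; 0% = doxorubicin alone and 100% = vehicle without doxorubicin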). The following applies: H69AR viability with doxorubicin, CellTiter-Glo luminescence; at 10 µM; stronger effect = higher value.
Experiment [12] can be described thus: growth suppression of beta-catenin knockout HCT116, pilot screen, human colon tumor cells (AID 823;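 active means cell viability at or below a set limit in both duplicate runs, the limit being the all-compound median minus 4 SD, cut at about 23% in these data, passing the limit was not always enough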;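 further: 0% = wells killed by 20 µM Hyamine and 100% = untreated DMSO cell wells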). The following applies: CellTiter-Glo, 60 h, at 10 µM, stronger effect = lower value.
A short description of experiment [13]: growth suppression of PTEN-deleted HCT116, pilot screen, cell-based, HCT116 clonal line, CellTiter-Glo (AID 824).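 Further: 0% = 20 µM Hyamine control and 100% = vehicle cell control.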 The following applies: 60 h, at 10 µM, stronger effect = lower value.
Experiment [14] can be described thus: inhibitors of the yeast RAM network, pilot screen, dse1pr::URA3 reporter, 5-FOA selection (AID 869;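 active means inhibition over a set limit, the all-compound mean plus 3 SD, in both replicate runs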;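 further: 0% = DMSO wells with no growth and 100% = 10 µM 1-NA-PP1 with full growth; RAM network block rescues cells from 5-FOA so hits raise OD615 growth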). The following applies: S. cerevisiae dse1pr::URA3 5-FOA growth, OD615, 2 d; at 10 µM; stronger effect = higher value; strain carries analog-sensitive mutant Cbk1 kinase.
Experiment [15] is described as follows: RAM signaling pathway blockade in yeast – S. cerevisiae, Pdr1DBD-CYC8 efflux-inhibited sensitized strain, primary screen (AID 1298;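 active means RAM network inhibition above 8.4% in each of two replicates, 3 SD over the compound average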;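 further: 0% = DMSO untreated cells without growth and 100% = 10 µM 1-NA-PP1 full growth; higher means more yeast growth rescued from 5-FOA killing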). The following applies: S. cerevisiae cbk1-as DSE1-URA3 strain, 5-FOA growth OD615, 2 d; at 50 µM; stronger effect = higher value.
[16] abbreviates: H69AR cells + 2 uM doxorubicin, measured here: viability with 2 uM doxorubicin, stronger effect = lower value.
The mark [17] stands for this setting: H69AR cells, compound alone cytotoxicity.

Records with an inconclusive call do not appear. The source made the active and inactive calls.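 How the source made its calls, unless noted: active means viability at or below 27.92% in each of two runs, the all-compound median minus 4 SD; inconclusive means no clear call, values can overlap the other calls; inactive means the rest.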

Receptor tyrosine-protein kinase erbB-2 (Homo sapiens), sequence (P04626 whole entry, looked up): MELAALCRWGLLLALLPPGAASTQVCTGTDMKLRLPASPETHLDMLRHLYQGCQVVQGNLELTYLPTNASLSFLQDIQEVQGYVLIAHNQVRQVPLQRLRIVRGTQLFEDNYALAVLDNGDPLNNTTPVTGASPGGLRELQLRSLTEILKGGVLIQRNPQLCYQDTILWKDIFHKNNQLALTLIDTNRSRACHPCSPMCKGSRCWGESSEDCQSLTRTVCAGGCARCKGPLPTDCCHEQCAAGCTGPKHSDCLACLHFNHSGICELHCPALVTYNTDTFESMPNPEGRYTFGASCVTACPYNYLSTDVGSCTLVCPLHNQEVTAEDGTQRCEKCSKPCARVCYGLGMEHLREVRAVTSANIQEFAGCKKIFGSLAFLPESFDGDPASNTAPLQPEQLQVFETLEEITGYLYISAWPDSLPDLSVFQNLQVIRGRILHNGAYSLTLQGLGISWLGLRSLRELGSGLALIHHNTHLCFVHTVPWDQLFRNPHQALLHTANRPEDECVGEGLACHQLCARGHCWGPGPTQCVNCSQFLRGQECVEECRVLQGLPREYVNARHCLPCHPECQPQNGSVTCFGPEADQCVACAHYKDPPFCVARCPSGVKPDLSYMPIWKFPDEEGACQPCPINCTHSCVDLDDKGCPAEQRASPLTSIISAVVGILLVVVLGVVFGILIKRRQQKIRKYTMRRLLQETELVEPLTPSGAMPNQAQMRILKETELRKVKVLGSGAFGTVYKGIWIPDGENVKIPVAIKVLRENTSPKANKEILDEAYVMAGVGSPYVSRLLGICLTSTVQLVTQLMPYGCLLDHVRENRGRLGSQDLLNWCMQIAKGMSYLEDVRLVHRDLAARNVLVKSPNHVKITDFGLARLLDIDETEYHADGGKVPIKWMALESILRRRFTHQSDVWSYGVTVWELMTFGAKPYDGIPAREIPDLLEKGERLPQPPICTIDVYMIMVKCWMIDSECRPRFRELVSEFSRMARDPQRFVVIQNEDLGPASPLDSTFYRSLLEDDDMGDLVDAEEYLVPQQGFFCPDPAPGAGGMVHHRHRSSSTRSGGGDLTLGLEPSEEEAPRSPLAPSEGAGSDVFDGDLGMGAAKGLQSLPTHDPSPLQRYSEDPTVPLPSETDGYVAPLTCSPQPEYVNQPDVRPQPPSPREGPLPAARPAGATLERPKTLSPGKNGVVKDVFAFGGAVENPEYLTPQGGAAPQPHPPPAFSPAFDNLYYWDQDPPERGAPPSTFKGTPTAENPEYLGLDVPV

In general, viability refers to a read-out of living cells in per cent, often relative to untreated cells. Broadly, the inhibition is the drop in the measured response relative to a control, in per cent. In the case of `C=CCn1c(SCc2cccc(C#N)c2)nnc1-c1ccccc1O`, the viability in experiment [1] was 86.5%; in [3], 86.5% (inactive); in [4], 85.9% (inactive); in [5], 92.4% (inactive); in [6] (setting [16]), 91.8%; in experiment [6] (setting [17]) it was 92.4%. Besides, the viability in [12] is 96.2% (inactive); in experiment [13], 88.4% (inactive). Moreover, the Her2 level in experiment [2] was 102% (inactive). Further, the differential viability (reversal) in [6] (H69AR cells + 2 uM doxorubicin) was 0.595% (inactive). Also, the figures for the inhibition in experiment [7], in experiment [8] and in experiment [14] were -4.4% (inactive), -1.5% (inactive) and 2.62% (inactive), respectively. Further, the growth inhibition in experiment [9] is 4.16% (inactive); in experiment [10] it was 3.15% (inactive). Moreover, the viability increase in [11] is -4.01% (inactive). Besides, the RAM network inhibition in experiment [15] is 8.45% (inactive).
Regarding `CC(C(=O)N1CC2(C)CC1CC(C)(C)C2)N1C(=O)c2ccccc2C1=O` (stereo not given), the viability in experiment [1] was 84%; in experiment [3], 84% (inactive); in [4], 101% (inactive); in experiment [5], 98.1% (inactive); in experiment [6] (setting [16]), 81.3%; in experiment [6] (setting [17]), 98.1%. Moreover, the values for the viability in experiment [12] and in [13] were 82.1% (inactive) and 83.5% (inactive), respectively. The Her2 level in experiment [2] was 101% (inactive). In addition, the differential viability (reversal) in [6] (H69AR cells + 2 uM doxorubicin) is 16.8% (inactive). For the same compound, the inhibition in experiment [7] is -7.07% (inactive); in [8] it was 0.32% (inactive); in experiment [14] it was 0.545% (inactive). The growth inhibition in experiment [9] is -13.3% (inactive); in [10], -0.265% (inactive). Further, the viability increase in experiment [11] was -3.98% (inactive). Moreover, the RAM network inhibition in experiment [15] is 4.35% (inactive).
Regarding `C=CCSc1nc(N)c2c(C)c(C)sc2n1`, the viability is 98.5% in experiment [1]; 98.5% (inactive) in experiment [3]; 86.5% (inactive) in experiment [4]; 88% (inactive) in experiment [5]; 83.5% in experiment [6] (setting [16]); 88% in [6] (setting [17]). The viability was 95.3% (inactive) in experiment [12] and 92.4% (inactive) in experiment [13]. The Her2 level in experiment [2] was 70.5% (inactive). The differential viability (reversal) in experiment [6] (H69AR cells + 2 uM doxorubicin) was 4.54% (inactive). For the same compound, the inhibition in [7] is -0.52% (inactive); in experiment [8], -8.33% (inactive); in [14], 0.34% (inactive). For the same compound, the figures for the growth inhibition in [9] and in experiment [10] were -10.6% (inactive) and -14% (inactive), respectively. For the same compound, the viability increase in [11] was -3.58% (inactive). The RAM network inhibition in experiment [15] was 8.79% (inactive).
As to `CC1=C(C(=O)OC(C)C)C(c2cccc(F)c2)n2ncnc2N1` (stereo not given), the viability in experiment [1] is 103%; in experiment [3] it was 103% (inactive); in experiment [4], 101% (inactive); in [5], 90.7% (inactive); in experiment [6] (setting [16]), 91.7%; in experiment [6] (setting [17]), 90.7%. Besides, the figures for the viability in [12] and in experiment [13] were 103% (inactive) and 100% (inactive), respectively. For the same compound, the Her2 level in experiment [2] was 112% (inactive). In experiment [6] (H69AR cells + 2 uM doxorubicin), the differential viability (reversal) is -1.02% (inactive). For the same compound, the results for the inhibition in experiment [7], in experiment [8] and in experiment [14] were 0.27% (inactive), 3.83% (inactive) and 1.74% (inactive), respectively. The growth inhibition is -7.79% (inactive) in [9] and -4.85% (inactive) in experiment [10]. Further, the viability increase in experiment [11] is 0.62% (inactive). For the same compound, the RAM network inhibition in experiment [15] was 5.32% (inactive).
On to `O=C(c1ccco1)N1CCN(C(=O)C2CC(c3ccc(F)cc3)=NO2)CC1` (stereo not given), for which the viability in experiment [1] was 88%; in [3], 88% (inactive); in experiment [4] it was 94.1% (inactive); in experiment [5], 88.5% (inactive); in [6] (setting [16]), 87.8%; in experiment [6] (setting [17]), 88.5%. Also, the viability in experiment [12] is 106% (inactive); in experiment [13], 105% (inactive). In addition, in [2], the Her2 level was 112% (inactive). Moreover, the differential viability (reversal) in experiment [6] (H69AR cells + 2 uM doxorubicin) is 0.74% (inactive). For the same compound, the inhibition is -1.15% (inactive) in experiment [7], -4.17% (inactive) in [8] and 0.47% (inactive) in [14]. Further, the growth inhibition in [9] was -1.38% (inactive); in [10], 22% (inactive). In [11], the viability increase was -1.41% (inactive). In addition, the RAM network inhibition in [15] is 5.01% (inactive).
